outcome, Potency and max response data for eight compounds are collected here from PubChem BioAssay (Tox21).

A short description of test [1]: qHTS assay to identify small molecule antagonists of the estrogen related receptor signaling pathway with the pleiotropic PPARgamma coactivator (PGC) from Tox21 10K library - cell viability counter screen (AID 1224840; active = well fitted cell-killing curve with a large enough effect in the repeat runs, not every such curve was filed as active; note: nearly all actives have a fitted effect of over 40% in size). An outline of the steps:
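Multiplexed viability counter screen in the PGC/ERR cell line: cells treated with DMSO-dissolved compounds for 17.5 hours at 37 C, then viability measured as CellTiter-Fluor fluorescence.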

Test [2] is described as follows: qHTS assay to identify small molecule antagonists of the estrogen related receptor signaling pathway with the pleiotropic PPARgamma coactivator (PGC) from Tox21 10K library (AID 1224841; call rule not given here; note: series mostly up to about 92 µM; actives are mostly falling curves and most rising ones were filed inactive; nearly all actives have a fitted effect of over 50% in size). An outline of the steps: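 Steps: plate 2,000 PGC/ERR cells per well; incubate 6 h at 37 C with 5% CO2; transfer compounds from DMSO stocks by pin tool; incubate 18 h at 37 C; add One-Glo; measure luminescence 30 min later.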

Test [3] can be described thus: qHTS assay to identify small molecule agonists of the estrogen related receptor signaling pathway with the pleiotropic PPARgamma coactivator (PGC) from Tox21 10K library (AID 1224842). Note: nearly all actives have a fitted effect of over 15% in size. The method, boiled down: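 PGC/ERR reporter cells (NTP line) were seeded 2,000 per well, rested 6 h at 37 C/5% CO2, then pin-dosed with compounds in DMSO for 18 h at 37 C; luciferase read by One-Glo luminescence after 30 min at room temperature.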

The target of test [4] is Thyrotropin receptor (Homo sapiens) (UniProt P16473). In words: qHTS assay to identify small molecule agonists of the thyroid stimulating hormone receptor (TSHR) signaling pathway (AID 1224843; calls by dose curve; note: nearly all actives have a fitted effect of over 45% in size). An outline of the steps:
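Compounds are titrated over 15 concentrations, in triplicate, onto TSHR-HEK293 cells seeded at 800/well. Plates sit 30 min at room temperature before cAMP-d2 and anti-cAMP cryptate are added; signal is read after a further hour.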

Test [5] is described as follows: qHTS assay to identify small molecule agonists of the hypoxia (HIF-1) signaling pathway - cell viability counter screen (AID 1224844; calls by dose curve; note: nearly all actives have a fitted effect of over 50% in size). The method, boiled down: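 Cytotoxicity was measured in parallel with the HRE-driven beta-lactamase readout: after 17 hrs of compound exposure at 37C, HRE-bla ME-180 cells received CellTiter-Glo and luminescence was recorded 30 min later.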

Test [6] in a line: qHTS assay to identify small molecule agonists of H2AX (AID 1224845; active = well fitted activation curve with a large enough effect in the signal ratio in the repeat runs, not every such curve was filed as active; the % refers to the signal ratio). The method, boiled down: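 Wild-type CHO-K1 cells plated overnight, then exposed 3 hr at 37C to compounds at 15 concentrations (0.76% DMSO). Lysed, then HTRF anti-pH2AX(S139)-cryptate/anti-H2AX-d2 detection after 24 hr at room temperature; emissions 665 and 620 nm.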
A short description of test [7]: qHTS assay to identify small molecule agonists of the hypoxia (HIF-1) signaling pathway (AID 1224846; active = well fitted activation curve with a large enough effect in the signal ratio in the repeat runs, not every such curve was filed as active; the % refers to the signal ratio). The method, boiled down: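 Compounds from the Tox21 10K library, dissolved in DMSO, are tested for induction of a hypoxia response element–controlled beta-lactamase reporter in ME-180 cells. Exposure lasts 17 hrs at 37C after a 5 hr settling period, followed by CCF4-AM FRET substrate.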

Test [8] is described as follows: qHTS assay to identify small molecule agonists of H2AX - cell viability counter screen (AID 1224847; calls by dose curve; note: top concentration of the series differs between compounds; nearly all actives have a fitted effect of over 30% in size). An outline of the steps:
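Cells plated first: CHO-K1, 1000 per well in 10% FBS medium, incubated overnight at 37C. Then 15-point compound titration added (final DMSO 0.76%) for 3 hr. Finally CellTiter-Glo added and luminescence read.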

A short description of test [9]: qHTS assay to identify small molecule antagonists of the estrogen related receptor (ERR) signaling pathway from Tox21 library (AID 1224848). Note: nearly all actives have a fitted effect of over 50% in size. The method, boiled down: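 First, 2,000 ERR cells per well were plated and held 6 h at 37 C/5% CO2. Next, compounds in DMSO were pinned in and left 18 h at 37 C. Finally, ONE-Glo was added and luminescence read after 30 min at room temperature.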

Test [10] can be described thus: qHTS assay to identify small molecule agonists of the estrogen related receptor (ERR) signaling pathway from Tox21 library (AID 1224849; calls by dose curve; note: nearly all actives have a fitted effect of over 15% in size). The method, boiled down:
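Cells carrying the ERR reporter were plated and allowed to settle for 6 h, exposed to library compounds for 18 h at 37 C, then lysed with ONE-Glo and luminescence measured.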

Test [11] is described as follows: qHTS RealTime-Glo MT Cell Viability Assay in HepG2 cells - 24 hour (AID 1224867). Note: nearly all actives have a fitted effect of over 50% in size. An outline of the steps:
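HepG2 cells (600/well) were dispensed with RealTime-Glo reagents, incubated 5 h at 37 °C, then treated with compounds in DMSO for up to 40 h. Nonlytic NanoLuc luminescence reflecting viable cells was read at each stated time point.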

Test [12] is described as follows: qHTS RealTime-Glo MT Cell Viability Assay in HEK293 cells - 32 hour (AID 1224868). An outline of the steps:
(§1)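 HEK293 cells seeded with NanoLuc/prosubstrate reagent, rested 5 h at 37 C, then dosed and kept at 37 C up to 40 h. Nonlytic real-time luminescence from viable cells read at 0, 8, 16, 24, 32 and 40 h.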

The nature of test [13]: A CellTox Green Cytotoxicity Assay to monitor cytotoxicity in HEK293 cells - 0 hour (AID 1224869). Note: nearly all actives have a fitted effect of over 50% in size. An outline of the steps: (§2)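 Cells (HEK293, 600/well) and dye reagent are dispensed together. After 5 h at 37 C, 23 nL compound is pinned in. Plates stay at 37 C for 40 h with fluorescence read at 0h, 8h, 16h, 24h, 32h and 40h.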
A short description of test [14]: qHTS RealTime-Glo MT Cell Viability Assay in HepG2 cells - 40 hour (AID 1224870). Note: nearly all actives have a fitted effect of over 50% in size. The method, boiled down: (§3)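 HepG2 cells mixed with RealTime-Glo MT reagents (NanoLuc plus cell-permeant prosubstrate) were seeded at 600 cells/well, incubated 5 h at 37 C/5% CO2, then pinned with compounds in DMSO; nonlytic luminescence tracked viability during 40 h treatment.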
Test [15] in a line: A CellTox Green Cytotoxicity Assay to monitor cytotoxicity in HEK293 cells - 40 hour (AID 1224871). Note: nearly all actives have a fitted effect of over 45% in size. An outline of the steps: as §2
Test [16] can be described thus: qHTS RealTime-Glo MT Cell Viability Assay in HEK293 cells - 16 hour (AID 1224872). Note: nearly all actives have a fitted effect of over 50% in size. Note: potency is the fitted concentration of half-maximal effect. The method, boiled down: as §1
Test [17] can be described thus: qHTS RealTime-Glo MT Cell Viability Assay in HepG2 cells - 8 hour (AID 1224873). Note: nearly all actives have a fitted effect of over 55% in size. An outline of the steps:
as §3

The nature of test [18]: qHTS RealTime-Glo MT Cell Viability Assay in HEK293 cells - 40 hour (AID 1224874). Note: nearly all actives have a fitted effect of over 50% in size. The settings on record: RealTime-Glo luminescence; max response: hits give low values. An outline of the steps: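 Real-time viability in HEK293: signal arises when living cells convert a prosubstrate for NanoLuc in the medium, so luminescence tracks viable cell number. Compound (23 nL, DMSO) added 5 h post-seeding; kinetic reads at 0–40 h, 37 C.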

For test [19], the target named is Nuclear receptor subfamily 1 group I member 3 (Homo sapiens) (UniProt Q14994). In words: qHTS assay to identify small molecule agonists of the constitutive androstane receptor (CAR) signaling pathway (AID 1224839).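 Note: HepG2 cells stably carrying human CAR and a CYP2B6 luciferase reporter; series mostly up to about 92 µM; nearly all actives have a fitted effect of over 15% in size.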 An outline of the steps:
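HepG2-CYP2B6-hCAR cells, 2500/well, 4 h pre-incubation; compounds 15 conc.; PK11195 0.75 uM final; 24 h, 37 C/5% CO2; ONE-Glo luciferase read.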

Test [20] is described as follows: A CellTox Green Cytotoxicity Assay to monitor cytotoxicity in HEK293 cells - 24 hour (AID 1224875). Note: series mostly up to about 77 µM; nearly all actives have a fitted effect of over 45% in size. The method, boiled down:
as §2

A number with no mark means an inactive call. Inconclusive results are not listed. Activity calls are given as the source filed them. Unless noted, calls come from the whole dose curve; as a rule, active = well fitted curve in the direction sought with a large enough effect in the repeat runs; inconclusive = weak or mixed curves; inactive = no such curve, though single readings can be large; an effect the other way counts as inactive or inconclusive.
% is set by controls: 0 for no effect and ±100 for the full control effect.

Chain of Nuclear receptor subfamily 1 group I member 3 (Homo sapiens) (Q14994 whole entry, looked up): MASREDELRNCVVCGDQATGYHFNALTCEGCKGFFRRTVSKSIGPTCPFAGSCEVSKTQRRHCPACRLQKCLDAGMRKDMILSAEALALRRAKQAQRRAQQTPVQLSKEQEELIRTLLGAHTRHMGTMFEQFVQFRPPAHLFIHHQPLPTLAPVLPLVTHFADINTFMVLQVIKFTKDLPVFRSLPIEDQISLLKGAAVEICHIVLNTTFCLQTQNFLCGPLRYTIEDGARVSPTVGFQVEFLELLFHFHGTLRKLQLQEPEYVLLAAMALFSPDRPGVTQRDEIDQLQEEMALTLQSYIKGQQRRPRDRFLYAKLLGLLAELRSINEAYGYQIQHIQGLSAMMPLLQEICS
Chain of Thyrotropin receptor (Homo sapiens) (P16473 whole entry, looked up): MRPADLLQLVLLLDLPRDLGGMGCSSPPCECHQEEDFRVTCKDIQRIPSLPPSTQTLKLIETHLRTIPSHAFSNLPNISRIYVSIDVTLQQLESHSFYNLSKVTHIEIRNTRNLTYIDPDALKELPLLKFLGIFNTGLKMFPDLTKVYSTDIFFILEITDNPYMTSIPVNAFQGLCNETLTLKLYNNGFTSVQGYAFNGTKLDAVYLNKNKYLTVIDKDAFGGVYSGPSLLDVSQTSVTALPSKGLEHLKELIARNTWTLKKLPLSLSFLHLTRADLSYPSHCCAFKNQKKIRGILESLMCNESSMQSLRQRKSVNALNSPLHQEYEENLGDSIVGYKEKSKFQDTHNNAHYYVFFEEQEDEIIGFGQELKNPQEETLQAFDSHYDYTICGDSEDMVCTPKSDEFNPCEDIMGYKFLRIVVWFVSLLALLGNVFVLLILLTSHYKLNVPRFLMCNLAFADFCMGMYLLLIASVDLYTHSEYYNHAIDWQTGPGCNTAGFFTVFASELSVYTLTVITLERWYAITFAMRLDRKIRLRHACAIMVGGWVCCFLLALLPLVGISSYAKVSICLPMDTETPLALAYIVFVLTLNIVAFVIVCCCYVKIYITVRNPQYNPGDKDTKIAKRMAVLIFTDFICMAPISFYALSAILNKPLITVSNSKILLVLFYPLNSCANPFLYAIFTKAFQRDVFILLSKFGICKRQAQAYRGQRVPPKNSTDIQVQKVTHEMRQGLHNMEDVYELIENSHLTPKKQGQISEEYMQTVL

`NC(=O)NC(=O)Cc1ccccc1`: the result in test [1], in test [3], in test [4], in [5], in test [6] and in [7] was inactive. In addition, the result in test [10], in test [11], in test [14] and in test [17] was inactive. Besides, the Potency entry in test [2], in [8], in [9], in test [12], in [13] and in test [15] was “inactive” each time. Besides, in test [16], the Potency entry was “inactive”. In addition, the max response in test [18] was 3.75%.
Take `Nc1cc(Cl)cc(S(=O)(=O)O)c1O`: the Potency result in test [19], in test [8], in test [12], in test [13], in test [15] and in test [16] was “inactive” throughout. Besides, the compound was classed as inactive in [1], in test [5], in test [7], in [11], in test [14] and in test [17]. Also, the max response in [18] is -4.63%.
Consider `O=C(O)c1ccc(OCCN2CCCCC2)cc1`, for which the result in test [1], in [3], in test [4], in test [5], in [6] and in test [7] was inactive. For the same compound, the call in test [10], in test [11], in [14] and in test [17] was inactive. For the same compound, the Potency entry in [2], in test [9], in test [12], in test [13], in [15] and in [16] was “inactive” throughout. For the same compound, the Potency entry in test [20] is “inactive”. In addition, the max response in [18] was 5.16%.
Turning to `CCCCOC(=O)[C@@H](C)Oc1ccc(Oc2ccc(C(F)(F)F)cn2)cc1`, the Potency result in [19], in test [13], in test [15] and in test [20] was “inactive” each time. In addition, the compound was classed as inactive in test [1], in test [5], in test [6], in test [7], in test [11] and in test [14]. Besides, in test [17], the result was inactive. Also, in test [16], the Potency is 31.1 µM (active).
For the compound `Nc1nc(=O)n([C@@H]2O[C@H](CO)[C@@H](O)[C@@H]2F)cc1I`, the Potency entry in [19], in test [8], in test [12], in [13], in test [15] and in test [16] was “inactive” throughout. The Potency entry in test [20] is “inactive”. The outcome in test [4], in test [6], in [11], in test [14] and in [17] was inactive. For the same compound, the max response in test [18] was 3.93%.
Regarding `O=S1(=O)CCCC1`, the Potency result in [19], in test [12], in test [13], in [15] and in [16] was “inactive” in each case. Moreover, the result in test [5], in [6], in [7], in [11], in test [14] and in test [17] was inactive. The max response in test [18] is 9.26%.
For `CC(=O)c1ccc2c(c1)CCCC2`, the Potency entry in [19], in [8], in [9], in [12], in [13] and in [15] was “inactive” each time. Further, the Potency entry in test [16] and in test [20] was “inactive” each time. The compound was classed as inactive in test [3], in [4], in test [5], in test [6], in test [7] and in test [10]. The call in test [11], in [14] and in [17] was inactive. In addition, the max response in [18] is -1.61%.
Regarding `CO[Si](CCCCl)(OC)OC`, the Potency result in test [19], in test [12], in [13], in test [15], in [16] and in [20] was “inactive” each time. For the same compound, the result in [1], in test [5], in test [6], in test [11], in test [14] and in test [17] was inactive. The max response in test [18] is 28.4%.
